Measured values reported in the supplement of paper PMC6555819.

What was measured:
Test in all cases: PBM binding z-score (relative to random genomic background probes); higher = stronger binding; sequences stand for … in GC…GCGATTGACAGCGTAGAATGAAGG
[1] = tested on: FXR:RXRa (NR concentration 270 nM, RXRa partner concentration 90 nM)
Method in brief: (§1)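 Custom Agilent 4×180K protein-binding microarrays carried double-stranded probes, each with a 34-nt variable region. These regions held direct-repeat seeds, single-nucleotide variants, half-site ablations and random human genomic background sequences. Ligand-free nuclear receptor dimers were incubated on the arrays for 1 h, antibodies against each partner (one per run) detected binding, and scanned fluorescence was regression-normalized. Binding z-scores take the random background probes as reference.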

[2] = tested on: LXRa:RXRa (NR concentration 270 nM, RXRa partner concentration 90 nM)
Method in brief: as §1

[3] = tested on: LXRa homodimer (NR concentration 270 nM)
Method in brief: as §1

[4] = tested on: LXRb:RXRa (NR concentration 270 nM, RXRa partner concentration 90 nM)
Method in brief: as §1

[5] = tested on: LXRb homodimer (NR concentration 270 nM)
Method in brief: as §1

[6] = tested on: PPARa:RXRa (NR concentration 270 nM, RXRa partner concentration 90 nM)
Method in brief: as §1

[7] = tested on: PPARg:RXRa (NR concentration 180 nM, RXRa partner concentration 90 nM)
Method in brief: as §1

[8] = tested on: PPARg:RXRa 270nM:90nM, anti-RXR (NR concentration 270 nM, RXRa partner concentration 90 nM)
Method in brief: as §1

[9] = tested on: PPARg:RXRa 30nM:10nM, anti-RXR (NR concentration 30 nM, RXRa partner concentration 10 nM)
Method in brief: as §1

[10] = tested on: PPARg:RXRa 90nM:30nM, anti-RXR (NR concentration 90 nM, RXRa partner concentration 30 nM)
Method in brief: as §1

[11] = tested on: PPARg:RXRa DBDmut IVT, anti-RXR (DBD mutation: RXRa K156A/R161A, NR concentration 270 nM, RXRa partner concentration 90 nM)
Method in brief: as §1

[12] = tested on: PPARg:RXRa IVT, anti-PPARg (NR concentration 270 nM, RXRa partner concentration 90 nM)
Method in brief: as §1

[13] = tested on: PPARg DBDmut:RXRa IVT, anti-PPARg (DBD mutation: PPARg1 K132A/R137A, NR concentration 270 nM, RXRa partner concentration 90 nM)
Method in brief: as §1

[14] = tested on: PPARg DBDmut IVT, anti-PPARg (DBD mutation: PPARg1 K132A/R137A, NR concentration 270 nM)
Method in brief: as §1

[15] = tested on: PPARg homodimer (NR concentration 180 nM)
Method in brief: as §1

[16] = tested on: PXR:RXRa (NR concentration 270 nM, RXRa partner concentration 90 nM)
Method in brief: as §1

[17] = tested on: PXR homodimer (NR concentration 270 nM)
Method in brief: as §1

[18] = tested on: RARa:RXR (NR concentration 270 nM, RXRa partner concentration 90 nM)
Method in brief: as §1

[19] = tested on: RARa homodimer (NR concentration 270 nM)
Method in brief: as §1

[20] = tested on: RARb:RXRa (NR concentration 270 nM, RXRa partner concentration 90 nM)
Method in brief: as §1

Sequence | PBM binding z-score [1] | PBM binding z-score [2] | PBM binding z-score [3] | PBM binding z-score [4] | PBM binding z-score [5] | PBM binding z-score [6] | PBM binding z-score [7] | PBM binding z-score [8] | PBM binding z-score [9] | PBM binding z-score [10] | PBM binding z-score [11] | PBM binding z-score [12] | PBM binding z-score [13] | PBM binding z-score [14] | PBM binding z-score [15] | PBM binding z-score [16] | PBM binding z-score [17] | PBM binding z-score [18] | PBM binding z-score [19] | PBM binding z-score [20]
CCGACTGGGGCAAAGCTTACCATACTCAGTACGA | -0.466 | -0.638 | -0.547 | -0.287 | -0.784 | 0.592 | 1.53 | 2.52 | 0.444 | 2.26 | 4.39 | 2.85 | -0.291 | -0.457 | 0.119 | -0.708 | -0.701 | -0.665 | -0.639 | 0.229
CGAACGAGGGCATGAGATGATAGCAAATGCCGAT | 0.416 | 0.173 | 0.0308 | -0.0144 | -0.705 | 1.22 | 1.5 | 0.73 | 0.325 | 0.278 | 2.91 | 1.69 | 0.746 | -0.282 | 0.685 | 0.00253 | -0.206 | 0.422 | 0.183 | 1.79
GGACCGAGGGCAAAGTTGATAGCATCTGTCGACG | 1.12 | 0.801 | -0.42 | 0.811 | -0.953 | 2.74 | 3.41 | 4.82 | 2.42 | 4.42 | 0.973 | 1.67 | -0.427 | -0.551 | 0.198 | 1.04 | -0.387 | 1.26 | -0.439 | 2.4
ATATGTAGGTTAAGGGTCATTTAGGTTGGTTCGC | 5.62 | 4.94 | 3.45 | 4.87 | 1.82 | 6.75 | 11.6 | 9.62 | 10.6 | 11 | 7.27 | 7.94 | 3.6 | 3.31 | 3.63 | 5.37 | 2.03 | 5.61 | 2.42 | 3.61
CAAACTAGGTCACGAAAGCTCAAAGTCGAATGAC | 4.45 | 3.66 | 0.551 | 2.56 | 0.287 | 5.46 | 9.27 | 7.24 | 5.74 | 7.12 | 8.36 | 8.78 | 1.59 | 1.7 | 2.09 | 2.01 | -0.0695 | 2.59 | 0.726 | 4.42
TCGAGTAGGATAGTCGGGGCATTCAGCCAACATA | -0.379 | -0.526 | -0.613 | -0.239 | -0.624 | -0.194 | -0.199 | 0.184 | 0.98 | 0.413 | 0.456 | -0.749 | -1.74 | -1.22 | -0.949 | -0.303 | -0.615 | -0.363 | -0.838 | -0.448
ACTAGCAGGCCAAGTTTGGGTCATTCAAACAAAG | 0.394 | 0.425 | -0.172 | 0.818 | -0.545 | 1.8 | 0.0288 | 0.215 | -0.284 | -0.177 | 0.974 | 1.1 | -0.68 | -0.939 | 0.745 | 1.08 | -0.0146 | 1.73 | -0.276 | 1.69
GCTGCTAGGTCAACTGATGCTCAGCTAAAGCTCG | 4.03 | 2.63 | -0.106 | 1.88 | -0.349 | 3.79 | 2.66 | 3.35 | 0.299 | 2.26 | 4.93 | 3.92 | -0.517 | -0.991 | 1.02 | 1.26 | -0.735 | 2.18 | -0.0559 | 4.27
ATACCAAGGTGATCGTGAGATCGTTGATACTAAC | 0.2 | 0.163 | 0.16 | 0.121 | -0.2 | 0.129 | 0.447 | 0.161 | -0.226 | -0.234 | 0.453 | 1.18 | 0.758 | 0.465 | 0.145 | -0.151 | -0.339 | 0.227 | 0.462 | 0.492
AGTCAAAGTTCACTAGGTAACGCAAGATTCAGCT | 5.26 | 4.86 | 2.69 | 2.93 | 0.956 | 4.83 | 7.22 | 6.82 | 3.62 | 6.03 | 3.01 | 4.84 | 0.915 | 1.01 | 2.5 | 3.77 | 2.6 | 3.32 | 1.39 | 4.93
GGAACGAGAGCAAGTTGATAGCAGAGTTTGATGG | -0.63 | -0.766 | -0.719 | -0.852 | -1.03 | -0.523 | 0.39 | -0.573 | -0.225 | -0.721 | 0.286 | -0.607 | -0.891 | -0.825 | -0.674 | -0.482 | 0.00313 | -0.584 | -0.345 | -0.427
ATCGAAAGGTCGAAGGTAAGTATACCCACCCGAA | 3.95 | 3.26 | 0.165 | 2.83 | 0.858 | 4.25 | 3.8 | 3.88 | 1.59 | 2.86 | -0.0708 | 1.49 | 0.751 | 0.919 | 0.93 | 2.6 | 0.149 | 3.27 | 0.263 | 3.59
TCGAGTAGGTTAGTCGGGGCATTTAGCCAACATA | 0.338 | 0.346 | -0.167 | 0.722 | -0.677 | 0.819 | -0.0847 | 0.976 | 1.17 | 1.04 | 2.28 | 1.85 | -0.436 | -0.412 | 0.35 | 0.275 | -0.067 | 0.501 | -0.283 | 0.582
GCTCGGAGGACAAGGTCCGAGCTTTGTCCGTAGA | -0.694 | -0.575 | -1.02 | -1.07 | -1.61 | -0.595 | -1.19 | -0.67 | -1.34 | -1.09 | -0.364 | -0.655 | -1.03 | -1.31 | -1.07 | -0.519 | -1.19 | -0.414 | -1.77 | 0.839
